Results on seven compounds are retold here after PubChem BioAssay (EPA / NIEHS).

SMILES strings stand for the structures. Values joined by “and” are separate entries in the source; they are usually repeats but may differ in a detail not shown here. Equal entries are not always repeated. Results filed as inconclusive are left out. Some structures have more than one record in an assay (separate samples or runs), and their calls can disagree. Active and inactive are the calls of the source. Rule for the calls, unless noted: active = hit-call score of the fitted dose curve at least 0.9, where 1 is the maximum; inconclusive = response in the unintended direction; inactive = score below 0.9.

The AC50 is the midpoint of the concentration-response curve, whichever way the signal moves.

The nature of test [1]: ATG_TAL_CIS: Attagene CIS-FACTORIAL HepG2 Assay for human TAL Basal Promoter (AID 2282966; active = hit-call score of the fitted dose curve at least 0.9, where 1 is the maximum; inactive = score below 0.9;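 note: background control endpoint measuring basal TAL promoter reporter mRNA not a specific factor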). As to conditions: HepG2 Attagene cis-factorial TAL promoter reporter; actives raise or lower the signal. A digest of the protocol:
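Steps: transfect HepG2 with multiple reporter transcription units; dose 24 h; isolate RNA, reverse-transcribe, PCR-amplify, label with 6-FAM, digest with HpaI; resolve by capillary electrophoresis. Bidirectional fitting against DMSO baseline.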

A short description of test [2]: ATG_TGFb_CIS: Attagene CIS-FACTORIAL HepG2 Assay for human Transforming Growth Factor (TGF) (AID 2282967; active = hit-call score of the fitted dose curve at least 0.9, where 1 is the maximum; inactive = score below 0.9). The conditions noted are these: HepG2 Attagene CIS TGFb reporter, mRNA transcription; actives raise or lower the signal. Put shortly: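 Transient MRTU transfection of HepG2 (FuGene 6). Dose 24 h. TriZol RNA, oligo(dT) RT, PCR, 6-FAM primer extension, HpaI cut, CE. Bidirectional fit, DMSO = baseline.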

A short description of test [3]: ATG_VDRE_CIS: Attagene CIS-FACTORIAL HepG2 Assay for human Vitamin D Receptor Element (VDRE) (AID 2282968; active = hit-call score of the fitted dose curve at least 0.9, where 1 is the maximum; inactive = score below 0.9). As to conditions: HepG2 VDRE cis-reporter transcription, actives raise or lower the signal. A digest of the protocol: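 Cell-based multiplexed reporter format in human liver HepG2 cells, 24 h post-dose. Fluorescence from capillary electrophoresis of reporter cDNA gives the signal, with DMSO as negative control and baseline.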

Test [4] addresses Estrogen receptor (Homo sapiens) (UniProt P03372). In words: ATG_ERa_TRANS: Attagene TRANS-FACTORIAL HepG2 Assay for human Estrogen Receptor alpha (ERa) (AID 2282970). As to conditions: HepG2 Attagene TRANS ERa GAL4 reporter, mRNA. A digest of the protocol:
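Multiplexed cell-based reporter format in HepG2: chimeric ERa-Gal4 protein drives GAL4-UAS reporter transcription. Fluorescent reporter mRNA quantified by capillary electrophoresis 24 hours after dosing; endpoint fitted as signal gain against DMSO.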

Test [5] concerns the target Steroid hormone receptor ERR1 (Homo sapiens) (UniProt P11474). Briefly: ATG_ERRa_TRANS: Attagene TRANS-FACTORIAL HepG2 Assay for human Estrogen-Related Receptor alpha (ERRa) (AID 2282971). As to conditions: HepG2 Attagene TRANS reporter, ERRa transactivation. A digest of the protocol: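 Signal gain relative to DMSO for an ERRa-Gal4 chimeric receptor, read as reporter mRNA by RT-PCR/capillary electrophoresis. Human HepG2 liver cells, transient multiplex reporter transfection, 24 h chemical exposure.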

In test [6] the target is X-box-binding protein 1 (Homo sapiens) (UniProt P17861). Briefly: ATG_Xbp1_CIS: Attagene CIS-FACTORIAL HepG2 Assay for human X-box Binding Protein 1 (XBP1) (AID 2282972; active = hit-call score of the fitted dose curve at least 0.9, where 1 is the maximum; inactive = score below 0.9). As to conditions: HepG2 XBP1 cis-element reporter, Attagene multiplex; actives raise or lower the signal. A digest of the protocol: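 HepG2 cells transiently transfected with multiple cis-element reporter units report endogenous TF activity; 24 h exposure, then reporter mRNA measured by RT-PCR, 6-FAM labelling, HpaI digestion and capillary electrophoresis. Bidirectional fitting versus DMSO.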

Test [7] has as its target Estrogen-related receptor gamma (Homo sapiens) (UniProt P62508). Briefly: ATG_ERRg_TRANS: Attagene TRANS-FACTORIAL HepG2 Assay for human Estrogen-Related Receptor gamma (ERRg) (AID 2282977).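 Note: hits increase reporter signal over DMSO so potencies reflect activators.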 The conditions noted are these: HepG2 Attagene TRANS reporter, ERRg transactivation. Put shortly: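 HepG2 cells transiently transfected with multiplexed GAL4-UAS reporter units and chimeric NR-Gal4 constructs were exposed to test chemicals for 24 h. Reporter mRNA was measured by RT-PCR, 6-FAM primer extension, HpaI digestion and capillary electrophoresis; gain-of-signal versus DMSO.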

The target of test [8] is Glucocorticoid receptor (Homo sapiens) (UniProt P04150). In words: ATG_GR_TRANS: Attagene TRANS-FACTORIAL HepG2 Assay for human Glucocorticoid Receptor (GR) (AID 2282978).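 Note: activators score as hits since higher reporter transcript over DMSO is fitted.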 As to conditions: HepG2 Attagene TRANS GR reporter, mRNA transcription. Put shortly: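 Fluorescent capillary-electrophoresis quantitation of reporter mRNA is the readout, taken 24 h after dosing human HepG2 cells carrying transiently transfected GAL4-UAS reporter units activated by chimeric NR-GAL4 fusions; activity scored as induction over DMSO.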

Test [9] concerns the target Bile acid receptor (Homo sapiens) (UniProt Q96RI1). Briefly: ATG_FXR_TRANS: Attagene TRANS-FACTORIAL HepG2 Assay for Farnesoid X Receptor (FXR) (AID 2282979).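 Note: hits raise reporter mRNA above DMSO so AC50 marks FXR activation.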 The conditions noted are these: HepG2 Attagene TRANS FXR-GAL4 reporter transcription. Put shortly: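 After 24 h chemical treatment of transfected HepG2 cells, GAL4-UAS reporter transcripts driven by an exogenous FXR-GAL4 fusion were measured by RT-PCR and capillary electrophoresis. Increases over DMSO were fitted.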

Test [10] has as its target Oxysterols receptor LXR-alpha (Homo sapiens) (UniProt Q13133). In words: ATG_LXRa_TRANS: Attagene TRANS-FACTORIAL HepG2 Assay for human Liver X Receptor alpha (LXRa) (AID 2282980). As to conditions: HepG2 Attagene TRANS reporter, LXRa transactivation. Put shortly: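 In this multiplexed TRANS system, compounds act on HepG2 cells carrying GAL4-UAS reporter units and a receptor-GAL4 fusion for 24 h. Induced reporter RNA is amplified, fluorescently labelled and sized by capillary electrophoresis, with DMSO as baseline.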

The target in test [11] is Oxysterols receptor LXR-beta (Homo sapiens) (UniProt P55055). Briefly: ATG_LXRb_TRANS: Attagene TRANS-FACTORIAL HepG2 Assay for human Liver X Receptor beta (LXRb) (AID 2282981). The conditions noted are these: HepG2 Attagene TRANS GAL4-LXRb reporter, mRNA. A digest of the protocol:
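Gain-of-signal mRNA reporter endpoint, DMSO as negative control. Transiently transfected HepG2 cells carrying the NR-Gal4 chimera and GAL4-UAS reporter units were treated 24 h; transcripts quantified by RT-PCR and capillary electrophoresis fluorescence.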

Test [12] has as its target Hepatocyte nuclear factor 4-alpha (Homo sapiens) (UniProt P41235). In words: ATG_HNF4a_TRANS: Attagene TRANS-FACTORIAL HepG2 Assay for human Hepatocyte Nuclear Factor 4 alpha (HNF4a) (AID 2282982). As to conditions: HepG2 HNF4a transactivation reporter, mRNA readout. A digest of the protocol: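 Gain-of-signal mRNA induction, relative to DMSO vehicle, was read after 24 h compound treatment of HepG2 cells bearing transfected GAL4-UAS reporters. Detection used RT-PCR, 6-FAM primer extension and capillary electrophoresis.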

Test [13] can be described thus: ATG_M_06_TRANS: Attagene TRANS-FACTORIAL HepG2 Assay for M06 Transcription Factor (Internal Marker) (AID 2282983). The conditions noted are these: HepG2 Attagene TRANS M06 internal marker reporter. A digest of the protocol: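 Internal-marker background readout from a multiplexed TRANS reporter system in HepG2; 24 h dosing; mRNA induction quantified by RT-PCR plus capillary electrophoresis fluorescence; DMSO as negative control and baseline.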

Test [14] is described as follows: ATG_M_32_TRANS: Attagene TRANS-FACTORIAL HepG2 Assay for M32 Transcription Factor (Internal Marker) (AID 2282984). As to conditions: HepG2 Attagene TRANS M32 internal marker reporter. A digest of the protocol:
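Capillary electrophoresis of 6-FAM-labelled reporter fragments gives the signal; data fitted for gain over DMSO negative control. Source: HepG2 cells bearing transient multiple reporter transcription units, 24 h exposure.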

Test [15] addresses Nuclear receptor subfamily 4 group A member 2 (Homo sapiens) (UniProt P43354). In words: ATG_NURR1_TRANS: Attagene TRANS-FACTORIAL HepG2 Assay for human Nuclear Receptor Related Protein 1 (NURR1) (AID 2282985). As to conditions: HepG2 Attagene TRANS reporter, mRNA readout. A digest of the protocol: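 HepG2 / transient MRTU transfection / 24 h compound exposure / RT-PCR + CE fluorescence of reporter mRNA / gain-of-signal vs DMSO.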

Test [16] concerns the target Transcriptional activator Myb (Homo sapiens) (UniProt P10242). In words: ATG_Myb_CIS: Attagene CIS-FACTORIAL HepG2 Assay for human Myeloblastosis (Myb) Proto-Oncogene Transcription Factor (AID 2282986; active = hit-call score of the fitted dose curve at least 0.9, where 1 is the maximum; inactive = score below 0.9). The conditions noted are these: HepG2 Attagene CIS-FACTORIAL Myb reporter transcription; actives raise or lower the signal. Put shortly:
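Reporter transcript levels, quantified by fluorescent RT-PCR and capillary electrophoresis, serve as the read-out. Transfected HepG2 cells carrying cis-promoter reporter units are dosed for 24 hours, and curves are fitted bidirectionally against DMSO controls.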

Test [17] addresses Nuclear respiratory factor 1 (Homo sapiens) (UniProt Q16656). Briefly: ATG_NRF1_CIS: Attagene CIS-FACTORIAL HepG2 Assay for human Nuclear Respiratory Factor 1 (NRF1) Orphan Gene (AID 2282987; active = hit-call score of the fitted dose curve at least 0.9, where 1 is the maximum; inactive = score below 0.9). The conditions noted are these: HepG2 NRF1 cis-element reporter, Attagene multiplex; actives raise or lower the signal. A digest of the protocol: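 Multiplexed cis-reporter assay, HepG2 cells, 24 h treatment. Total RNA → oligo(dT) RT → PCR with reporter-specific primers → 6-FAM primer extension → HpaI cut → CE. Bidirectional fit vs DMSO.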

Test [18] concerns the target Nuclear receptor subfamily 1 group I member 3 (Homo sapiens) (UniProt Q14994). Briefly: ATG_CAR_TRANS: Attagene TRANS-FACTORIAL HepG2 Assay for human Constitutive Androstane Receptor (CAR) (AID 2282969).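 Note: activators raise reporter mRNA above DMSO so AC50 marks induction.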 As to conditions: HepG2 Attagene TRANS-FACTORIAL CAR reporter. Put shortly:
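HepG2 cells transiently transfected with GAL4-UAS reporter units; TRANS format reads activity of exogenous chimeric NR-Gal4 protein. After 24 h dosing, reporter mRNA quantified by RT-PCR, 6-FAM labelling and capillary electrophoresis; gain of signal fitted against DMSO.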

Test [19] in a line: ATG_M_19_TRANS: Attagene TRANS-FACTORIAL HepG2 Assay for M19 Transcription Factor (Internal Marker) (AID 2282974). The conditions noted are these: HepG2 Attagene TRANS-FACTORIAL M19 internal marker reporter. Put shortly:
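Fluorescence of 6-FAM-labelled reporter cDNA fragments, separated by capillary electrophoresis, served as the readout. These derived from HepG2 cells carrying transfected GAL4-UAS reporter units after 24 h dosing, with DMSO as negative control.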

The nature of test [20]: ATG_GAL4_TRANS: Attagene TRANS-FACTORIAL HepG2 Assay for GAL4 (Internal Marker) (AID 2282976). The conditions noted are these: HepG2 Attagene TRANS GAL4 internal marker reporter. Put shortly:
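Liver HepG2 line bearing multiplexed GAL4-UAS reporter constructs; 24 h chemical treatment. Transcripts were quantified as fluorescent fragments on capillary electrophoresis after RT-PCR and HpaI cut, with activity fitted upward from DMSO.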

Sequence of Nuclear respiratory factor 1 (Homo sapiens) (Q16656 whole entry, looked up): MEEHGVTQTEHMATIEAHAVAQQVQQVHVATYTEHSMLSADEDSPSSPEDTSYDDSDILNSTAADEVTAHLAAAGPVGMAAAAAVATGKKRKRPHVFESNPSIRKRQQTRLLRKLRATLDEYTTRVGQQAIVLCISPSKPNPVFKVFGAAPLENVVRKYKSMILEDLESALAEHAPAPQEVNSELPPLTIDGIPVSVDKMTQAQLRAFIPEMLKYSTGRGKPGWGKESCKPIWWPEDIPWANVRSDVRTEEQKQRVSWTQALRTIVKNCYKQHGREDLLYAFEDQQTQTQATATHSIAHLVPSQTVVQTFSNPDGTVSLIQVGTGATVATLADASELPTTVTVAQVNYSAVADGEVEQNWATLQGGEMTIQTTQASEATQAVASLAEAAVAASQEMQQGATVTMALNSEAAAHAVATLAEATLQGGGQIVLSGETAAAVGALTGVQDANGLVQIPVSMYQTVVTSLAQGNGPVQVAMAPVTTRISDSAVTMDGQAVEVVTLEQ
Sequence of Nuclear receptor subfamily 1 group I member 3 (Homo sapiens) (Q14994 whole entry, looked up, the tested form may be a part): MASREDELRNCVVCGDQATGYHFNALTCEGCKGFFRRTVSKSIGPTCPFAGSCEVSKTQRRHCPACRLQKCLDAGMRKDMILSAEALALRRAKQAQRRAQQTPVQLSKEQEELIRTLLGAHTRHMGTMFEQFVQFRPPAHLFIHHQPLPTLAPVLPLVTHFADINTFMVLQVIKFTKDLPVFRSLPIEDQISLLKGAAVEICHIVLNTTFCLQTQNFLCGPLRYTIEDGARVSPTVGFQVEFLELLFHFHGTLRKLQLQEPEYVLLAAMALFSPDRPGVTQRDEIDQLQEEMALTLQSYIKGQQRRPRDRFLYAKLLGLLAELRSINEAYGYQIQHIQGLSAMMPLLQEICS
Sequence of Estrogen-related receptor gamma (Homo sapiens) (P62508 whole entry, looked up, the tested form may be a part): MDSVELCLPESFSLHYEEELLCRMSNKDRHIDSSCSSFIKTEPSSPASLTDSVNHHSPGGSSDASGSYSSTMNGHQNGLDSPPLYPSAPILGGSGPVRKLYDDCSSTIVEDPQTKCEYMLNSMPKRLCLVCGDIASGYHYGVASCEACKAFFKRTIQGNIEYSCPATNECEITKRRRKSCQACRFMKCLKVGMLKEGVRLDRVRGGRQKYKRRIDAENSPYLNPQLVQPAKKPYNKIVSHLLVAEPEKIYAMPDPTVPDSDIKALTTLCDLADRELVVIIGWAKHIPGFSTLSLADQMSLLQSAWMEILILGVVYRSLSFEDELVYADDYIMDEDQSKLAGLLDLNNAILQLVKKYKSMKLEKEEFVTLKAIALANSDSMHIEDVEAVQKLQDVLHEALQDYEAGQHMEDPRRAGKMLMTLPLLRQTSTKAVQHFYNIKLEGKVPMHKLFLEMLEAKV
Sequence of Steroid hormone receptor ERR1 (Homo sapiens) (P11474 whole entry, looked up, the tested form may be a part): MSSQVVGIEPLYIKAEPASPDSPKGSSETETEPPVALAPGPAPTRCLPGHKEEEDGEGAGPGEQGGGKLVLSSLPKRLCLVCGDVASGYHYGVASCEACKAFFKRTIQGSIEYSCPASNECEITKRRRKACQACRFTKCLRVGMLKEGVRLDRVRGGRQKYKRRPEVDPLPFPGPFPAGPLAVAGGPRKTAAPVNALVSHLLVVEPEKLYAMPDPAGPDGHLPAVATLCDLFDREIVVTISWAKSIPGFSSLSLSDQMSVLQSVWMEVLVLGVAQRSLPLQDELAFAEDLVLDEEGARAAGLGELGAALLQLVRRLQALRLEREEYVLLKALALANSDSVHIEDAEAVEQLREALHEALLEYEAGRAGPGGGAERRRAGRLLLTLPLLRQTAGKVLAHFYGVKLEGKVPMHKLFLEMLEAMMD
Sequence of X-box-binding protein 1 (Homo sapiens) (P17861 whole entry, looked up): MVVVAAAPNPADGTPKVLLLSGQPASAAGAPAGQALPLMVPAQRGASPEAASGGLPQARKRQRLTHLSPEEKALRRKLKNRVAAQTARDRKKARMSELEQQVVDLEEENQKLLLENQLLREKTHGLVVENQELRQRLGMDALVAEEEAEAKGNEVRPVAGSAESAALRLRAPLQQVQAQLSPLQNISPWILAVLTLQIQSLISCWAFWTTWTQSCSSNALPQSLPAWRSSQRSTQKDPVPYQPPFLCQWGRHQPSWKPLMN
Sequence of Transcriptional activator Myb (Homo sapiens) (P10242 whole entry, looked up): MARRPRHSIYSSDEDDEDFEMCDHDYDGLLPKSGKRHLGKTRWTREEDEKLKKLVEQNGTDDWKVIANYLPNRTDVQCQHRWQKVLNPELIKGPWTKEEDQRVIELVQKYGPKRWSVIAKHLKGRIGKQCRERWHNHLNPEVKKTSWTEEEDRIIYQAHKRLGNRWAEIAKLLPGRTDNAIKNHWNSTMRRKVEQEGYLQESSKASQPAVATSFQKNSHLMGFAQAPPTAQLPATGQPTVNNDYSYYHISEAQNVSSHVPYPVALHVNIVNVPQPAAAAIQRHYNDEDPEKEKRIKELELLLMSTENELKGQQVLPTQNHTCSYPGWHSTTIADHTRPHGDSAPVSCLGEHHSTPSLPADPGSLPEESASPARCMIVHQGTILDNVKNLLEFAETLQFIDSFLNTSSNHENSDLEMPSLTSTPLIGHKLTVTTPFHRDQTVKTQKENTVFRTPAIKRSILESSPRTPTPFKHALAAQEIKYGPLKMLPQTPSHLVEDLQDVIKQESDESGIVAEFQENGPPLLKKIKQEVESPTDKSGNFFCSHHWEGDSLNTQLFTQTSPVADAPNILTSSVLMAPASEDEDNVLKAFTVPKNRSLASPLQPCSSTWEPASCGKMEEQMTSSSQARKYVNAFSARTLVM
Sequence of Hepatocyte nuclear factor 4-alpha (Homo sapiens) (P41235 whole entry, looked up, the tested form may be a part): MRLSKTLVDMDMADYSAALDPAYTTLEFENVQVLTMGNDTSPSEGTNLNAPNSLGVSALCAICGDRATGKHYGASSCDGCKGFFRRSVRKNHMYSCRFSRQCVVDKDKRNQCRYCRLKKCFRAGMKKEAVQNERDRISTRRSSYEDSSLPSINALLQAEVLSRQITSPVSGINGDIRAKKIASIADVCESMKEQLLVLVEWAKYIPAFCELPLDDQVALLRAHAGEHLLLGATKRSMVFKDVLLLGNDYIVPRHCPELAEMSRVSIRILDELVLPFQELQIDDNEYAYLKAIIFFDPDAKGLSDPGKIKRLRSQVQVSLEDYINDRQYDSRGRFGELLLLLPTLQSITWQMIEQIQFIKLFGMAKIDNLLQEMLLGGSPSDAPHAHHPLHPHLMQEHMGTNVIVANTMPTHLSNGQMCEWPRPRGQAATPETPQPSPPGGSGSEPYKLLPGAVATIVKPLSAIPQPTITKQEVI
Sequence of Nuclear receptor subfamily 4 group A member 2 (Homo sapiens) (P43354 whole entry, looked up): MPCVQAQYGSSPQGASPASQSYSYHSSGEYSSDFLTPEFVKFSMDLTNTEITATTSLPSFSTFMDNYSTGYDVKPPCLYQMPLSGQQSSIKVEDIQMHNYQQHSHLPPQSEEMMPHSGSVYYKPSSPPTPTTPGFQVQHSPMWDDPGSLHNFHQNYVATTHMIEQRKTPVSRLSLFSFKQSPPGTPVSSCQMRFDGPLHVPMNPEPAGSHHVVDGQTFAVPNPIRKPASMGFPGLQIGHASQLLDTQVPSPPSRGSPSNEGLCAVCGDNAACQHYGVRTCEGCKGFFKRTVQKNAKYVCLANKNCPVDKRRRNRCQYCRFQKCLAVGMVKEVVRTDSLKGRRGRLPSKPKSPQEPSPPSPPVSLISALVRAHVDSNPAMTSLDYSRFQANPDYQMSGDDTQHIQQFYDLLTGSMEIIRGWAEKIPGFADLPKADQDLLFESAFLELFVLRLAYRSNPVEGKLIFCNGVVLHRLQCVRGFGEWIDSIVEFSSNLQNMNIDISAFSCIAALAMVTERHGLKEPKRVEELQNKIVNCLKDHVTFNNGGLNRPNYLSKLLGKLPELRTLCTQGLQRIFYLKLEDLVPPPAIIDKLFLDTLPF
Sequence of Bile acid receptor (Homo sapiens) (Q96RI1 whole entry, looked up, the tested form may be a part): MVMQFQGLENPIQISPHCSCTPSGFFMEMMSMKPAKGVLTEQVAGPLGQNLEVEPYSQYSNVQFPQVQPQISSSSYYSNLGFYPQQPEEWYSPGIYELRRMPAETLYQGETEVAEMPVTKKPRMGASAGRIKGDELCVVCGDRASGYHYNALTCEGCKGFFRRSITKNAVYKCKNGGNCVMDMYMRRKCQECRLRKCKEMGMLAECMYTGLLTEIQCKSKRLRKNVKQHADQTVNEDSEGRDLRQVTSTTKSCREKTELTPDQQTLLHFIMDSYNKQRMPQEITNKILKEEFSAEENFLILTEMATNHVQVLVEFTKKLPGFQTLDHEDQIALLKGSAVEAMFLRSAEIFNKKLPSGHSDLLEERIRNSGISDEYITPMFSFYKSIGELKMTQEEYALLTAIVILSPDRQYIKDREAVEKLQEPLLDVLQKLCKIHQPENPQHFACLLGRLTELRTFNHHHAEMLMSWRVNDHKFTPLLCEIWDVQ
Sequence of Glucocorticoid receptor (Homo sapiens) (P04150 whole entry, looked up, the tested form may be a part): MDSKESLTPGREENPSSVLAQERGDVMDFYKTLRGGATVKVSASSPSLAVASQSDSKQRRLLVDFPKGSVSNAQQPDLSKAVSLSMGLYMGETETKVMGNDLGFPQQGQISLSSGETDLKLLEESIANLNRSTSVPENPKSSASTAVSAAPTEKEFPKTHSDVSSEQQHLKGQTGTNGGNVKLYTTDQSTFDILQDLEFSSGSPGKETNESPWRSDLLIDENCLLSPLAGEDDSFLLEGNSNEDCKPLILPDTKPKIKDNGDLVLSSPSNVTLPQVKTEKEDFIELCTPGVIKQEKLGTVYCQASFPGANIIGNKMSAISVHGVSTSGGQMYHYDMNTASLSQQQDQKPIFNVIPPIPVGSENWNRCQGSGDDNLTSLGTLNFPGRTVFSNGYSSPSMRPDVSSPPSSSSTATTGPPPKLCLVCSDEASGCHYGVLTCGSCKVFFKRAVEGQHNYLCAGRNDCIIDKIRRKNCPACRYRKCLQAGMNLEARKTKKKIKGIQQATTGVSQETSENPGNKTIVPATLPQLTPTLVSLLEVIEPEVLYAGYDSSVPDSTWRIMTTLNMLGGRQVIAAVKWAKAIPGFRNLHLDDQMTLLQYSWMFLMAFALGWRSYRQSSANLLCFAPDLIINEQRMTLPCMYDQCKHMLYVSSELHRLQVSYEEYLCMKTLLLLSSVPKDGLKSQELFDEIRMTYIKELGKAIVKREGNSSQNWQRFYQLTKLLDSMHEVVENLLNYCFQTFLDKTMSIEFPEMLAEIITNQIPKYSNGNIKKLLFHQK

In the case of `O=C(CC(=O)C(F)(F)C(F)(F)C(F)(F)F)c1cccs1`, the AC50 in test [1] is 81 µM (active) and 34.2 µM (active); in [3], 11 µM (active); in test [6] it was 8.17 µM (active) and 32.9 µM (active); in [16], 50 µM (active). Also, the outcome in test [2], in test [3], in test [4], in test [5], in [7] and in [8] was inactive. Besides, the result in test [9], in test [10], in test [11], in [12], in test [13] and in test [14] was inactive. Further, the result in test [15], in test [16] and in [17] was inactive.
Take `O=C(Nc1cccc([N+](=O)[O-])c1)c1cc2ccccc2cc1O`: the compound was called inactive in [1], in [3], in test [18], in [4], in [5] and in test [6]. The outcome in [7], in [9], in test [10], in test [11], in [12] and in test [15] was inactive. The call in test [16] and in [17] was inactive. Further, the half-maximal activity concentration (AC50) in [2] was 48.1 µM (active).
`CCCCCCCCCCCC[N+](C)(C)CCCCCCCCCCCC`: the compound was called inactive in [1], in test [2], in test [18], in test [4], in [5] and in [6]. Moreover, the compound was called inactive in test [7], in test [8], in [11], in test [13], in test [14] and in test [15]. Besides, the outcome in test [16] and in [17] was inactive. In addition, the values for the AC50 in test [3] and in [12] were 8.42 µM (active) and 58.1 µM (active), respectively.
For `C=CC(=C)CC/C=C(\C)CCC=C(C)C`, the call in test [1], in [2], in test [18], in [4], in test [5] and in test [6] was inactive. Besides, the compound was called inactive in test [19], in [20], in test [7], in [9], in test [10] and in [11]. Also, the compound was classed as inactive in [13], in test [14], in test [16] and in test [17]. The AC50 in test [3] is 6.84 µM (active).
As to `C=CC(=O)OCCC(F)(F)C(F)(F)C(F)(F)C(F)(F)C(F)(F)C(F)(F)C(F)(F)C(F)(F)F`, the outcome in test [1], in test [2], in test [3], in test [18], in test [5] and in [9] was inactive. Also, the call in test [10], in test [11], in test [12], in [14], in test [15] and in test [16] was inactive. In test [17], the compound was classed as inactive. In addition, the AC50 in test [4] was 11 µM (active).
With `CC1=CC(=O)c2ccccc2C1=O`, the call in test [1], in [2], in [3], in [18], in test [4] and in [5] was inactive. Also, the outcome in [6], in test [19], in [7], in [10], in test [11] and in [12] was inactive. For the same compound, the outcome in test [16] and in test [17] was inactive.
For the compound `CCCCCCCCCCCC`, the outcome in test [1], in test [2], in test [19], in [20], in [8] and in test [11] was inactive. The result in test [13], in [14], in test [16] and in test [17] was inactive. The AC50 in test [2] was 124 µM (active).
